Assay results: PubChem BioAssay
Unmarked numbers belong to inactive results. Activity calls are given as the source filed them. Unless noted, no stated cut-off is given here; in the data, active means inhibition above about 28%; inactive means the rest.

Legend:
[1] = molecular target: Nuclear receptor coactivator 3 (Homo sapiens) (UniProt Q9Y6Q9); test: NCOA3 GAL4-fusion reporter inhibition – cell-based, luminescence, quadruplicate, confirmation (AID 588792;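 active means mean inhibition over 43.08%, the solvent-only control mean plus 3 SD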;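 further: 0% = DMSO treated cells and 100% = gossypol at 36 µM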); details: HEK293 GAL4-SRC3 luciferase reporter, at 3.6 µM, active compounds read high
[2] = system: transactivating tegument protein VP16 (Human herpesvirus 1), Gal4-VP16 luciferase reporter; test: repression of VP16-driven luciferase reporter – cell-based, luminescence, high throughput, counter-screen for SRC3 inhibitor project (AID 588794; in the data active means inhibition above about 30%); details: mammalian cells, at 3.6 µM, active compounds read high
[3] = molecular target: Nuclear receptor coactivator 1 (Homo sapiens) (UniProt Q15788); test: NCOA1 GAL4-fusion reporter inhibition – cell-based, luminescence, quadruplicate, confirmation (AID 588820;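 active means mean inhibition above 46.68%, the untreated control wells mean plus 3 SD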;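 further: 0% = DMSO wells and 100% = gossypol 36 µM treated wells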); details: HEK293 GAL4-SRC1 luciferase reporter, at 3.6 µM, active compounds read high
[4] = repression of VP16-driven luciferase reporter – cell-based, luminescence, high throughput, counter-screen for SRC1 inhibitor project (AID 588824; in the data active means inhibition above about 25%); details: cell-based VP16 transactivation luciferase luminescence; at 3.6 µM; active compounds read high
[5] = StAR promoter reporter inhibitors, counter-screen for LRH-1 inverse agonist project, cell-based, luminescence, high throughput (AID 651611); details: StAR promoter luciferase reporter counterscreen, at 3.6 µM, active compounds read high
[6] = molecular target: Nuclear receptor subfamily 5 group A member 2 (Homo sapiens) (UniProt O00482); test: NR5A2 activity suppression in reporter cells – cell-based, luminescence, confirmation (AID 651613; in the data active means inhibition above about 42%;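 further: HEK293T cells co-transfected with LRH-1 and StAR promoter luciferase reporter; 0% = vehicle wells and 100% = parental cells lacking receptor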); details: cell-based LRH-1 luciferase reporter, inverse agonism; at 3.6 µM; active compounds read high
[7] = molecular target: Steroidogenic factor 1 (Homo sapiens) (UniProt Q13285); test: inverse agonism at SF1 nuclear receptor – cell-based, luminescence, high throughput, counter-screen for LRH-1 inverse agonist project (AID 651614; in the data active means inhibition above about 44%;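 further: cells cotransfected with StAR promoter reporter and SF1 expression vector; 0% = vehicle on cells with receptor and 100% = vehicle on cells lacking receptor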); details: cell-based SF1 luciferase reporter, at 3.6 µM, active compounds read high
[8] = compounds suppressing VP16-driven luciferase signal – cell-based, luminescence, high throughput, counter-screen for LRH-1 inverse agonist project (AID 651615; in the data active means inhibition above about 33%); details: Gal4-VP16 luciferase reporter cells, at 3.6 µM, active compounds read high
[9] = system: transactivating tegument protein VP16 (Human herpesvirus 1); test: compounds suppressing VP16-driven luciferase signal – cell-based, luminescence, single concentration, counter-screen for SRC2 inhibitor project (AID 652007; in the data active means inhibition above about 36%); details: cell-based VP16 transactivation luciferase reporter, at 8.9 µM, active compounds read high
[10] = molecular target: Nuclear receptor coactivator 2 (Homo sapiens) (UniProt Q15596); test: inhibition of GAL4-SRC2 driven luciferase expression – cell-based, luminescence, HEK293, triplicate, confirmation (AID 652008;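 active means mean inhibition above 46.5%, the solvent-only control mean plus 3 SD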;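 further: 0% = DMSO-treated cells and 100% = Gossypol at 36 µM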); details: HEK293 GAL4-SRC2 luciferase reporter, at 8.9 µM, active compounds read high
Sequence of Nuclear receptor coactivator 2 (Homo sapiens) (Q15596 whole entry, looked up, the tested form may be a part): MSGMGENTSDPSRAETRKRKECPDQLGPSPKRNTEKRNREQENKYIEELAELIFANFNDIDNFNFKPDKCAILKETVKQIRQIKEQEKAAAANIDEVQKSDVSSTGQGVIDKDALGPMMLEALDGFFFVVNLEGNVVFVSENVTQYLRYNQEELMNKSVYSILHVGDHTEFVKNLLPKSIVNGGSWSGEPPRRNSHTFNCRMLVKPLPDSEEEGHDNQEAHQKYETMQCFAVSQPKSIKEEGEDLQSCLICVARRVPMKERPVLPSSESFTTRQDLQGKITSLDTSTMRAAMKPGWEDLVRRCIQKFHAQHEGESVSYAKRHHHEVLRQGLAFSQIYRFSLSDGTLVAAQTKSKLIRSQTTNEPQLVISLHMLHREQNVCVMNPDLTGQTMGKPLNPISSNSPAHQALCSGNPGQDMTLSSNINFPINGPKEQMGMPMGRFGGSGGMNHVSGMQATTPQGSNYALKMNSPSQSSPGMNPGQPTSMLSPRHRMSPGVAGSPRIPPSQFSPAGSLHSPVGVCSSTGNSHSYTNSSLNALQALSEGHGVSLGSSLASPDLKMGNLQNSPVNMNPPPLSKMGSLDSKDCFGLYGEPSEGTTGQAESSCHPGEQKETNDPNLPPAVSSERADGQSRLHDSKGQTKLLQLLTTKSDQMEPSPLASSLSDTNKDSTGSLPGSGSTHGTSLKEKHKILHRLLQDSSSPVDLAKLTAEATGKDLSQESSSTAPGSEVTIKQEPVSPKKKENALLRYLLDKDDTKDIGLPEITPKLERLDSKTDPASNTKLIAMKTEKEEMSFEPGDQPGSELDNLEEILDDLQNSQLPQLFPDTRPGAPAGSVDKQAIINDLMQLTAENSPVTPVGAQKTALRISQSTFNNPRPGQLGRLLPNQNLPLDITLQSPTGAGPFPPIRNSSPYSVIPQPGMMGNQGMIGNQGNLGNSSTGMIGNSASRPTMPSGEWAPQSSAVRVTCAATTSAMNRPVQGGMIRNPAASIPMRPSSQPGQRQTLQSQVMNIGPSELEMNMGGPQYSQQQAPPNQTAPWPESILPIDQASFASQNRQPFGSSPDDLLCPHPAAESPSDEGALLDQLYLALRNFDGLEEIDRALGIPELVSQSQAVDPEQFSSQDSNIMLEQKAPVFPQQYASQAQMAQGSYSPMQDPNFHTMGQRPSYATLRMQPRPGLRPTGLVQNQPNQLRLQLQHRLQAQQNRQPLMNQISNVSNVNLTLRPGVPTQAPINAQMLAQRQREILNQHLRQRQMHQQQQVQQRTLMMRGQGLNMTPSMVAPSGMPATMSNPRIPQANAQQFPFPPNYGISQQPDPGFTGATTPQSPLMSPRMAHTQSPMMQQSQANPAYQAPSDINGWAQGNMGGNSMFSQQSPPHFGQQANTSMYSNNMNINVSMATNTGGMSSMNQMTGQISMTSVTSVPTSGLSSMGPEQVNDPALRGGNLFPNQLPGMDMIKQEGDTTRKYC

Sequence of Nuclear receptor coactivator 1 (Homo sapiens) (Q15788 whole entry, looked up, the tested form may be a part): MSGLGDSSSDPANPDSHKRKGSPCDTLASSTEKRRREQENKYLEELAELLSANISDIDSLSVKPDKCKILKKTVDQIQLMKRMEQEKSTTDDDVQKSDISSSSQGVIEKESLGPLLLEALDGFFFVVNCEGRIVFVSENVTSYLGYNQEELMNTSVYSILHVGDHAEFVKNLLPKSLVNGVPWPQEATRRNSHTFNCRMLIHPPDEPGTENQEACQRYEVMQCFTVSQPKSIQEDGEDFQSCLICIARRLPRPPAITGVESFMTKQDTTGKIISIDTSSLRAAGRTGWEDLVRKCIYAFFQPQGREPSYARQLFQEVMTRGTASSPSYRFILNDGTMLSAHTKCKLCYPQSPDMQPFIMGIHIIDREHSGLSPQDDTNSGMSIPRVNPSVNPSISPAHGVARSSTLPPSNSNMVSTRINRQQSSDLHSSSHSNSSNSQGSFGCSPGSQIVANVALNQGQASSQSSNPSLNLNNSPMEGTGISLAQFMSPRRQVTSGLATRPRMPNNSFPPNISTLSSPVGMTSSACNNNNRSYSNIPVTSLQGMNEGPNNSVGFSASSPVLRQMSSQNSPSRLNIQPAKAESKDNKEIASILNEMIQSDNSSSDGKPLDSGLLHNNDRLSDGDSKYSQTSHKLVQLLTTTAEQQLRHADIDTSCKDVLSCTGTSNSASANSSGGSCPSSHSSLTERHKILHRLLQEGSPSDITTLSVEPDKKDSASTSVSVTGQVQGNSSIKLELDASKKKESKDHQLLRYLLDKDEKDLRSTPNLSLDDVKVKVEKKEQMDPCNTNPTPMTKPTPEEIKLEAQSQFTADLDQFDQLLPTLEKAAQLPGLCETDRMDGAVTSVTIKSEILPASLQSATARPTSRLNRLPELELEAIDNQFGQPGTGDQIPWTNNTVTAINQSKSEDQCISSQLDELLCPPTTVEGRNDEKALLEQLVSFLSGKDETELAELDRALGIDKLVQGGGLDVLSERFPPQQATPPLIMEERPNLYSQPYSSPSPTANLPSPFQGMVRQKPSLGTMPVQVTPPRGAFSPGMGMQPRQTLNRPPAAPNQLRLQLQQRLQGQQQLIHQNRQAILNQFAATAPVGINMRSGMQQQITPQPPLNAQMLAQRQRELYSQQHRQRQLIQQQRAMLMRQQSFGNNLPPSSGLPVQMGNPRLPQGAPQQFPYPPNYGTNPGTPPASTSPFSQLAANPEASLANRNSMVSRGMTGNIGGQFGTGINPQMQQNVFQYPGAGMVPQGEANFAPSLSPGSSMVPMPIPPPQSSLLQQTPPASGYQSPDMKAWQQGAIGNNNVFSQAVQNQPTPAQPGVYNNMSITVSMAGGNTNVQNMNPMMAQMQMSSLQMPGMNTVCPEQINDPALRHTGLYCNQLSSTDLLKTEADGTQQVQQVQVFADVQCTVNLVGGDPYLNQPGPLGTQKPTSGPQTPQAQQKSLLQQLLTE
Sequence of Steroidogenic factor 1 (Homo sapiens) (Q13285 whole entry, looked up, the tested form may be a part): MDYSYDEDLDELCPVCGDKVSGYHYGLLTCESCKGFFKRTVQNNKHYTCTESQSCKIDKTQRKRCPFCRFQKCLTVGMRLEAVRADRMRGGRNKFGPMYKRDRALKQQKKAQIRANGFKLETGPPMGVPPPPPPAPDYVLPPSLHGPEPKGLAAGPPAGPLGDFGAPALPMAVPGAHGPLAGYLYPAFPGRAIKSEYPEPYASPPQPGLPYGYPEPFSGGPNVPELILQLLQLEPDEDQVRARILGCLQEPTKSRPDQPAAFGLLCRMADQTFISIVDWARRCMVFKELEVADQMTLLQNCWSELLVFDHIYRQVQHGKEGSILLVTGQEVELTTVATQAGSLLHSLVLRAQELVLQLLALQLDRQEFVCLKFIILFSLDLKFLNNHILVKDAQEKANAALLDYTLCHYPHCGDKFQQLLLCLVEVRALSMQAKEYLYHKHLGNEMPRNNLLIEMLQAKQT
Sequence of Nuclear receptor coactivator 3 (Homo sapiens) (Q9Y6Q9 whole entry, looked up, the tested form may be a part): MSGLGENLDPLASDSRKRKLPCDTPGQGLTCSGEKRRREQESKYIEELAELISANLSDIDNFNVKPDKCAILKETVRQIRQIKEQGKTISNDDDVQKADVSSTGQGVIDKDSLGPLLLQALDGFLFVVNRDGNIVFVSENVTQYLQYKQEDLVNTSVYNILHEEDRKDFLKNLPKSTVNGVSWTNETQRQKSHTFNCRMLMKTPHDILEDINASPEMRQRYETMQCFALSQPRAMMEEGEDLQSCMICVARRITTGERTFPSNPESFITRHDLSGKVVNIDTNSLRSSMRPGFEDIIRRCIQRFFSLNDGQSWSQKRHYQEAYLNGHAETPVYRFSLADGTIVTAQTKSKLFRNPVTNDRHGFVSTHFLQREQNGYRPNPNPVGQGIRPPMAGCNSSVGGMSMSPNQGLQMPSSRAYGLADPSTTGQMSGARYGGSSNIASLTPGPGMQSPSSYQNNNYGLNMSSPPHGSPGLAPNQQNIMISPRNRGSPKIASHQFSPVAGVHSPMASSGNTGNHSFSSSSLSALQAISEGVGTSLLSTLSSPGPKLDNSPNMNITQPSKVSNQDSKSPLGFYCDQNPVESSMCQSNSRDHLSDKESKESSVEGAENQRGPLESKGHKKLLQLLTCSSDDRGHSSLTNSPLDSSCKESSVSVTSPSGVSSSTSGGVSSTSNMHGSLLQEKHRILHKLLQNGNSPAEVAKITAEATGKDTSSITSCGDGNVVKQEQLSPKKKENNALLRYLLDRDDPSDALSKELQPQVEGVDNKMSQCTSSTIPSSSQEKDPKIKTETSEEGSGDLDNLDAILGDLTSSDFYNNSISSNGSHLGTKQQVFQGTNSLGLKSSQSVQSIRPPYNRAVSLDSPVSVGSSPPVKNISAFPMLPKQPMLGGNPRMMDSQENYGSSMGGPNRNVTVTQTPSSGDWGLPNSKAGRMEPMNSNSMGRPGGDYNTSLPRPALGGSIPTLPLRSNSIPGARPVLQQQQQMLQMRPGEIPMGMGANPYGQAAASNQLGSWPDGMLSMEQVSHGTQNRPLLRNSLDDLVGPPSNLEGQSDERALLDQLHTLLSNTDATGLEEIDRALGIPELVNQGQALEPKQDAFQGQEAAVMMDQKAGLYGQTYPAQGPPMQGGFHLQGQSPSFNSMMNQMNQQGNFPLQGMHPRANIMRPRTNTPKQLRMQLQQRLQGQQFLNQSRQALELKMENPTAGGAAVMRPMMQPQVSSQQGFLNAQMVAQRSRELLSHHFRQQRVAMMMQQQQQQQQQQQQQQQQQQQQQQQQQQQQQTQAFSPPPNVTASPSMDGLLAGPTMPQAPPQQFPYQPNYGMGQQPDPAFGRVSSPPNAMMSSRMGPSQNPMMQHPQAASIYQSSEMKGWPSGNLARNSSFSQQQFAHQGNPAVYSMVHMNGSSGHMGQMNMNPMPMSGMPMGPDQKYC

Row | Compound | inhibition [1] | inhibition [2] | inhibition [3] | inhibition [4] | inhibition [5] | inhibition [6] | inhibition [7] | inhibition [8] | inhibition [9] | inhibition [10]
1 | COc1cc(C=CC(=O)c2cc(OC)c(OC)c(OC)c2)cc(OC)c1OC | 72.3% (active) | 57.4% (active) | 38.1% | 46.4% (active) | 73.1% (active) | 67.1% (active) | 76.1% (active) | 69.1% (active) | 47.7% (active) | 73% (active)
2 | O=C(CCl)N(c1ccccc1)C1CCS(=O)(=O)C1 (stereo not given) | 55.4% (active) | 18% | 22.3% | 14% | 50.6% (active) | 71.3% (active) | 65.1% (active) | 16.8% | 40.7% (active) | 57.2% (active)
3 | COC(=O)c1ccccc1-c1c2ccc(=N)cc-2oc2cc(N)ccc12 | 35% | 55.2% (active) | 28.7% | 48.3% (active) | 62.2% (active) | 109% (active) | 79.1% (active) | 88% (active) | 21.2% | 3.71%
4 | C=C1C(=O)C2=CC1CCC(=O)C1(C)CCC(OC(C)=O)C(C)(C)C1CC2O (stereo not given) | 35.4% | 53.2% (active) | 8.46% | 51.3% (active) | 30.3% (active) | 3.03% | 33.2% | 56.1% (active) | 33.9% | 41.2%
5 | Cc1ccccc1C(=O)N1CCN(c2ccc(NC(=O)c3ccc4c(c3)OCO4)cc2)CC1 | 55.4% (active) | 72.5% (active) | 60.7% (active) | 72.9% (active) | 60.1% (active) | 75.1% (active) | 76.1% (active) | 80.7% (active) | 10.2% | 27.1%
6 | Cc1nc2c(-c3ccccc3)cnn2c(N)c1-c1ccccc1 | 43.4% (active) | 37.4% (active) | 13.1% | 5.33% | -35.4% | -128% | -43.9% | -38.5% | 19.9% | 58.2% (active)
7 | CC(=O)OC[C@]12CC[C@H]3[C@@](C)(CC[C@H]4C(C)(C)CCC[C@]34C)[C@@H]1CC(C1=CC(=O)OC1O)O2 (stereo not given in full) | 93.2% (active) | 90% (active) | -93.3% | 90.8% (active) | 92.7% (active) | 110% (active) | 97.1% (active) | 95% (active) | 96% (active) | 93.4% (active)
8 | Cc1cc(C(=O)COC(=O)c2ccccc2Br)c(C)n1CC1CCCO1 (stereo not given) | 77.5% (active) | 71.7% (active) | 60.3% (active) | 51.9% (active) | 57.3% (active) | 20.4% | 51% (active) | 48.6% (active) | 66.2% (active) | 90.6% (active)
9 | Cc1ccc(/C=C2/SC(=S)N(CCCC(=O)Nc3ccc(O)cc3)C2=O)cc1 | 57% (active) | 12.8% | 41.2% | 3.55% | 55% (active) | 6.39% | 52.3% (active) | -5.05% | 43.6% (active) | 54.1% (active)
10 | N#Cc1sc2nccc(Nc3ccccc3)c2c1N | 87.1% (active) | 62.4% (active) | 62.9% (active) | 58.6% (active) | 32.5% (active) | 66.4% (active) | 48.8% (active) | 79.6% (active) | 4.1% | 52.2% (active)
11 | NC(=S)NN=C1c2cc(OCCN3CCOCC3)ccc2-c2ccc(OCCN3CCOCC3)cc21 | 53.8% (active) | 68.8% (active) | 8.8% | 65.2% (active) | 89.9% (active) | 96.3% (active) | 82.2% (active) | 91.7% (active) | 68.6% (active) | 58.9% (active)
12 | Cc1cc(C)c(C#N)c(SCc2nnc(-c3ccccc3)o2)n1 | 66.3% (active) | 59.8% (active) | 38.8% | 32.9% (active) | 33.1% (active) | -23.7% | 27.9% | 15.5% | 46.2% (active) | 82.9% (active)
13 | O=c1c2ccccc2oc2cc(C#CC3(O)CCCCC3)ccc12 | 32.4% | 33.5% (active) | -2.8% | -14.8% | -28.9% | -129% | -33.5% | -40.4% | -4.85% | 48.9% (active)
14 | CN(C(=O)COc1ccccc1C(=O)NCCOc1ccccc1)c1ccccc1 | 20.1% | 32.4% (active) | -24.3% | 32.8% (active) | 63.6% (active) | 31.8% | 54.3% (active) | 37.1% (active) | 36.4% (active) | 47.3% (active)
15 | CCC1(O)C(=O)OCc2c1cc1n(c2=O)Cc2cc3cc(O)ccc3nc2-1 (stereo not given) | 94.8% (active) | 79.2% (active) | 68.8% (active) | 77.4% (active) | 84.6% (active) | 104% (active) | 91.4% (active) | 83.8% (active) | 24.9% | 39.5%
16 | Cc1ccc(C(=O)O/N=C(\N)c2ccccn2)c(C)c1 | 60% (active) | 42.3% (active) | 15% | 28.9% (active) | 33.2% (active) | 9.46% | 36.5% | 13.6% | 71.3% (active) | 86% (active)
17 | CN=c1scc(-c2cccs2)n1/N=C/c1ccccc1O | 91.6% (active) | 89.5% (active) | 80% (active) | 81.4% (active) | 90.6% (active) | 90.4% (active) | 91.2% (active) | 89.6% (active) | 96.8% (active) | 97.8% (active)
18 | O=C(OCCC12CC3CC(CC(C3)C1)C2)c1ccc(NCc2cc(O)ccc2O)cc1 | 88.1% (active) | 25.4% | 11.1% | 57.7% (active) | 72.6% (active) | 80.7% (active) | 75.3% (active) | 83.8% (active) | 97.1% (active) | 98.4% (active)
19 | COc1ccc(-c2nsc3c(N4CCCCC4C)ncnc23)cc1 (stereo not given) | 84.2% (active) | 80.4% (active) | 70.2% (active) | 68.4% (active) | 80.2% (active) | 59.2% (active) | 80.9% (active) | 67% (active) | 83.1% (active) | 93.3% (active)
20 | O=C(COc1ccc(Cl)cc1Cl)Nc1ccccn1 | 56.2% (active) | 53.6% (active) | 32.1% | 48.2% (active) | 46.9% (active) | 27.2% | 60.6% (active) | 32.3% (active) | 67.4% (active) | 85.2% (active)
21 | COc1cccc(NC(=O)CSc2nnc(-c3cc(C)n(-c4ccccc4)c3C)o2)c1 | 46.8% (active) | 23.3% | 3.49% | -14.5% | -29.8% | -55.2% | -12.4% | -23.9% | 11% | 48.5% (active)
22 | CCC(C)(C)c1ccc(Oc2ccc(N)cc2)cc1 | 64.5% (active) | 52.2% (active) | 51.2% (active) | 48% (active) | 57.4% (active) | 87.3% (active) | 72.8% (active) | 63.9% (active) | 90.3% (active) | 95.4% (active)
23 | CC1CC(C)C(=NNC(N)=O)C(C(O)CC2CCC(=O)NC2=O)C1 (stereo not given) | 9.15% | 11.3% | 33.6% | 7.8% | 63.1% (active) | 76.7% (active) | 75.8% (active) | 30% | 8% | -0.31%
24 | CC(C)(C)c1ccc(C(=O)Nc2ccc(CC(=O)O)cc2)o1 | 54.1% (active) | 40% (active) | 37.9% | 42% (active) | 45.1% (active) | 52.5% (active) | 46.9% (active) | 37.7% (active) | 70.2% (active) | 92.1% (active)
25 | Cc1cc2sc3ccc(C#CC4(O)CCCCC4)cc3c(=O)c2cc1C | 95.4% (active) | 93.6% (active) | 90.4% (active) | 89.7% (active) | 91.2% (active) | 91.2% (active) | 92.6% (active) | 88.9% (active) | 94.2% (active) | 98.3% (active)
26 | CC1OC2CC(=O)OC2C2=C1C(=O)c1c(O)cccc1C2=O (stereo not given) | 97.6% (active) | 95.2% (active) | 97.5% (active) | 95.2% (active) | 96.8% (active) | 110% (active) | 98.2% (active) | 96.8% (active) | 98.9% (active) | 99.7% (active)
27 | NCC(=O)Nc1ccc(Cl)cc1C(=O)c1ccc[nH]1 | 66.1% (active) | 45.8% (active) | 47% (active) | 39.9% (active) | 49.4% (active) | 55.3% (active) | 62.3% (active) | 39.2% (active) | 21.2% | 43.5%
28 | COc1cc(OC)cc(-c2cc3nc(C)c(CCC(=O)O)c(C)n3n2)c1 | 66.4% (active) | 69.9% (active) | 55.8% (active) | 64.1% (active) | 64.9% (active) | 76.4% (active) | 71% (active) | 69% (active) | 89.9% (active) | 93.3% (active)
29 | O=C(O)c1ccccc1C(=O)Nc1ccc(Oc2cccc3ccccc23)cc1 | 26% | 32.2% (active) | 28% | 21.7% | 34.5% (active) | 29.8% | 57% (active) | 13.4% | 77.6% (active) | 75.2% (active)
30 | CC(C)(C)C(=O)/C(=C/c1ccncc1)n1cncn1 | 69.2% (active) | 55.3% (active) | 59.9% (active) | 48% (active) | 35.2% (active) | 42.6% (active) | 46.5% (active) | 69.2% (active) | 39.9% (active) | 63.3% (active)
